Consider 39 compounds from PubChem BioAssay.

Activity calls are given as the source filed them. No rule for the calls is given here.

The nature of the assay: Brca1-Bard1 BiLC signal decrease – luminescence, single concentration, counter-screen for Mdm2/MdmX interaction inhibitor project, confirmation (AID 504668). As to conditions: Brca1/Bard1 bimolecular luciferase complementation counterscreen, at 8 µM, hits give high values. Background: The purpose of a counterscreen is to sort out artefacts and off-target activity.
A word on the inhibition: it is how much of the control response was suppressed. `COc1ccc(NC(=O)c2cc3c(CO)cnc(C)c3oc2=Nc2cccc(F)c2)c(OC)c1`: the inhibition is 27.9% (active).

Regarding `COc1ccc(-n2c(C)c([N+](=O)[O-])c3ccc(O)c(CN4CCCCC4)c32)cc1`, the inhibition is 28.9% (active).

Consider `C=CCc1cccc(/C=N/NC(=O)CNc2ccccc2OC)c1O`, for which the inhibition was 28.3% (active).

For `C/C(=N\Nc1nc(-c2ccccn2)nc2ccccc12)c1ccc(F)cc1`, the inhibition is 34.4% (active).

For `Cc1oc(-c2ccccc2Cl)nc1CSCC(=O)N1CCCC1`, the inhibition was 25.7% (active).

For the compound `N#CCSc1nc2c(sc(=S)n2Cc2ccco2)c(=O)n1-c1ccc(F)cc1`, the inhibition was 31.6% (active).

Consider `COc1ccc(N/N=C/c2c(C(=O)O)ccc3ccccc23)cc1`, for which the inhibition is 24.1% (active).

As to `CC[N+]1=C(C)C(C)(C)c2cc(C)ccc21`, the inhibition is 28.2% (active).

In the case of `C[C@@H](NC(=O)OC(C)(C)C)c1nnc(S(=O)(=O)Cc2ccccc2)o1`, the inhibition is 24.9% (active).

For `O=C(N/N=C/c1cc(Br)cc(Br)c1O)c1cccc(S(=O)(=O)N2CCOCC2)c1`, the inhibition is 29.6% (active).

Consider `O=C(CNc1ccc(F)cc1)N/N=C/c1c(O)ccc2ccccc12`, for which the inhibition was 27.9% (active).

As for `CCCCCCCCCn1ccc(=N)cc1`, the inhibition is 23.6% (active).

Take `CCN(C[C@H]1N[C@@](CC)(C(=O)OC)[C@H]2C(=O)N(Cc3ccccc3)C(=O)[C@@H]12)S(=O)(=O)c1ccc(-c2ccccc2)cc1`: the inhibition was 34% (active).

With `COc1cccc(-c2nnc(NC(=O)c3ccc(S(=O)(=O)N(CC(C)C)CC(C)C)cc3)o2)c1`, the inhibition was 24.3% (active).

For the compound `CC(C)C(=O)N1CCN(c2ccc(NC(=O)c3ccc([N+](=O)[O-])o3)cc2)CC1`, the inhibition is 23.4% (active).

On to `CC(C)(C)c1ccc(OCC(=O)N/N=C/c2cc(Br)ccc2OC(=O)c2ccco2)cc1`, for which the inhibition is 27% (active).

As to `CC(C)(C)c1cc(Cl)c(O)c(NC(=S)NC(=O)c2cccnc2)c1`, the inhibition is 35.2% (active).

On to `COc1ccc(/C=C2\CCC/C(=C\C=N\N(C)C)C2=O)cc1`, for which the inhibition is 29.2% (active).

Consider `COc1ccc2cc1Oc1ccc(cc1)C[C@H]1c3c(cc4c(c3Oc3cc5c(cc3OC)CCN(C)[C@@H]5C2)OCO4)CCN1C`, for which the inhibition was 31.6% (active).

For `COc1cccc(/C=N/NC(=O)CNC(=O)C(c2ccccc2)c2ccccc2)c1O`, the inhibition was 28.6% (active).

Take `Oc1c(C(c2cccs2)N2CCN(c3ccccc3)CC2)ccc2cccnc12` (centres undefined): the inhibition was 23.1% (active).

Turning to `CCN1CCN(Cc2ccc(NC(=O)c3ccc(C)c(NC(=O)c4cccc(-c5cn[nH]c(=O)c5)c4)c3)cc2C(F)(F)F)CC1`, the inhibition is 32% (active).

Consider `CCOC(=O)CSC1=NC(=O)/C(=C/c2ccc(OC)cc2)S1`, for which the inhibition is 32.1% (active).

As for `COc1ccc(Cl)cc1NC(=O)c1nnn(CC(=O)Nc2ccc(OC)c(OC)c2)c1N`, the inhibition is 31.7% (active).

On to `O=C(Nc1nc(-c2ccccn2)cs1)c1cccc(S(=O)(=O)N2CCOCC2)c1`, for which the inhibition was 33.4% (active).

Turning to `CC(=O)c1ccc(NC(=O)c2cc(CC(C)C)nc3ccccc23)cc1`, the inhibition is 33.6% (active).

On to `O=C(Nc1cccc(Cl)c1)Nc1nnc(CSCCOc2ccc(Cl)cc2)s1`, for which the inhibition is 23% (active).

Regarding `CC1=Nc2cc(C(=O)N3CCCC3)ccc2Sc2c(C)ccc(C)c21`, the inhibition was 23.1% (active).

`COc1cc(/C=C/[N+](=O)[O-])ccc1OCc1cccc(C(=O)O)c1`: the inhibition was 35.1% (active).

`N#Cc1ccc(NC(=O)Nc2ccc(Oc3ccc(NC(=O)Nc4ccc(C#N)cc4)cc3)cc2)cc1`: the inhibition was 35.1% (active).

On to `CC(=O)O[C@@H]1C[C@H]2C(C)(C)C(=O)C=C[C@]2(C)[C@H]2CC[C@@]3(C)[C@H](c4ccoc4)OC(=O)[C@H]4O[C@]43[C@@]21C`, for which the inhibition is 33.8% (active).

`CCc1nc(Nc2ccncc2)c2oc3ccccc3c2n1`: the inhibition was 31.6% (active).

Consider `Cn1nc(-c2ccccn2)nc2c(=O)n(C)c(=O)nc1-2`, for which the inhibition was 33.8% (active).

For the compound `N#CC(c1ccc(Cl)cc1)c1ccc2c(C(F)(F)F)cc(C(F)(F)F)nc2n1` (centres undefined), the inhibition is 24% (active).

With `O=C(NNc1c2ccccc2nc2ccccc12)C(O)c1ccccc1` (centres undefined), the inhibition is 34.4% (active).

Consider `O=C(CCl)c1ccc2c(c1)CCN2C(=O)C1CC1`, for which the inhibition was 27% (active).

Turning to `COc1ccc(/C=C2\SC(=S)N(CCC(=O)NCCc3ccc(O)cc3)C2=O)cc1`, the inhibition was 27.4% (active).

Take `O=C(/C=C/c1ccc(OCc2c(F)cccc2Cl)cc1)N1CCOCC1`: the inhibition was 27.7% (active).

In the case of `COC(=O)C1=C(C)NC(C)=C(C(=O)OC)C1c1ccccc1[N+](=O)[O-]`, the inhibition was 28% (active).
